Several values for one entry are separate records, joined by “and”; a condition that tells them apart may be missing. Equal values may be shown once. Records with an inconclusive call do not appear. A number with no mark means an inactive call. Activity calls are given as the source filed them. Calls follow the shape of the dose curve; as a rule, active = well fitted curve in the direction sought with a large enough effect; inconclusive = small, poorly fitted or top-dose-only effect, or another doubt; inactive = no such curve, though single readings can be large; an effect the other way counts as inactive or inconclusive.

The test system of one test is HEK293. The test can be described thus: Cytotoxic Profiling of Annotated Libraries Using Quantitative High-Throughput Screening (AID 1296008). Also: nearly all actives have a fitted effect of over 60% in size. Also: potency is read from the fitted curve at half-maximal effect. As to max response: % is scaled to controls: 0 for no effect and ±100 for the full control effect. The following applies: Five cell lines viability, CellTiter-Glo ATP luminescence, 48-72 h; max response: hits give low values. The method in brief: (§1)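 Cells exposed to compounds for 48 or 72 hr at 37 degrees Celsius. Viability read as ATP-coupled luminescence with CellTiter-Glo after 10 min at room temperature.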
(In ATP-based viability assays light output follows the ATP content of the culture.)

The subject of test [1] is HaCat. The test is described as above. The following applies: Five cell lines viability, CellTiter-Glo ATP luminescence, 48-72 h; max response: hits give low values. In a few lines: as §1
A further test relates to NIH3T3. Described as above. The settings on record: Five cell lines viability, CellTiter-Glo ATP luminescence, 48-72 h; max response: hits give low values. In a few lines: as §1
The subject of test [2] is HACAT. The test can be described thus: qHTS assay to identify novel small-molecules to repurpose for Merkel cell carcinoma treatment (AID 1296009). Also: nearly all actives have a fitted effect of over 60% in size. Also: potency is read from the fitted curve at half-maximal effect. The settings on record: MCC and control cell lines, CellTiter-Glo viability, 72 h; at 44.8 µM (top of the series) unless noted. The method in brief: (§2)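 Dose-response viability screen; 72 hr exposure at 37 degree celsius; CellTiter-Glo added, 10 min room temperature, luminescence read; RLUs scaled between no-cell and DMSO wells.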

A further test relates to MCC-13. Described as above. The following applies: MCC and control cell lines, CellTiter-Glo viability, 72 h; series mostly up to 46 µM. The method in brief:
as §2

The next test deals with MCC-26. The description is as above. The settings on record: MCC and control cell lines, CellTiter-Glo viability, 72 h; series mostly up to 46 µM. In a few lines:
as §2

The next test relates to MKL-1. The description is as above. The settings on record: MCC and control cell lines, CellTiter-Glo viability, 72 h; series mostly up to 46 µM. In a few lines:
as §2

Another test deals with MKL-2. The test is described as above. The settings on record: MCC and control cell lines, CellTiter-Glo viability, 72 h; series mostly up to 46 µM. The method in brief: as §2
For a further test, the system named is UISO. The description is as above. The following applies: MCC and control cell lines, CellTiter-Glo viability, 72 h; series mostly up to 46 µM. In a few lines: as §2
Another test has as its system WaGa. The test is described as above. The settings on record: MCC and control cell lines, CellTiter-Glo viability, 72 h; series mostly up to 46 µM. The method in brief: as §2
For another test, the system named is C33A. Description: Primary qHTS to identify gynecologic anti-cancer compounds using libraries of approved drugs and bioactive compounds (AID 1345084). Also: % is scaled to controls: 0 for no effect and ±100 for the full control effect; nearly all actives have a fitted effect of over 55% in size. The following applies: Gynecologic cancer cell panel viability, ATPlite luminescence, 48 h; series mostly up to 57.5 µM. The method in brief:
(§3)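 48 h compound exposure at 37 C, 5% CO2; five-point qHTS. ATPlite luminescence readout of cell ATP.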
Background: In qHTS, concentration-response curves come from the screen itself.

The test system of the next test is TAB165. The test can be described thus: qHTS profiling for inhibitors of Plasmodium falciparum proliferation (AID 504749). Also: nearly all actives have a fitted effect of over 60% in size. Also: potency is read from the fitted curve at half-maximal effect. The settings on record: P. falciparum in erythrocytes, SYBR Green DNA, 72 h; series mostly up to 28.7 µM. The method in brief: (§4)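 Each compound contacts P. falciparum-infected red blood cells for 72 h at 37 C; lysis buffer (Tris, EDTA, saponin, Triton X, SYBR Green I) is added and fluorescence measured next morning; values normalized to controls.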

A further test has as its system CAOV3. The test can be described thus: Primary qHTS to identify gynecologic anti-cancer compounds using libraries of approved drugs and bioactive compounds (AID 1345084). Also: % is scaled to controls: 0 for no effect and ±100 for the full control effect; nearly all actives have a fitted effect of over 55% in size. The settings on record: Gynecologic cancer cell panel viability, ATPlite luminescence, 48 h; series mostly up to 57.5 µM. The method in brief:
as §3

In a further test the test system is KB-3-1. Description: Cytotoxic Profiling of Annotated Libraries Using Quantitative High-Throughput Screening (AID 1296008). Also: nearly all actives have a fitted effect of over 60% in size. Also: potency is read from the fitted curve at half-maximal effect. As to max response: % is scaled to controls: 0 for no effect and ±100 for the full control effect. The settings on record: Five cell lines viability, CellTiter-Glo ATP luminescence, 48-72 h; max response: hits give low values. In a few lines: as §1
The test system of another test is TAB109. Description: qHTS profiling for inhibitors of Plasmodium falciparum proliferation (AID 504749). Also: nearly all actives have a fitted effect of over 60% in size. Also: potency is read from the fitted curve at half-maximal effect. The settings on record: P. falciparum in erythrocytes, SYBR Green DNA, 72 h; series mostly up to 28.7 µM. In a few lines: as §4
Another test relates to TAB113. The test is described as above. The settings on record: P. falciparum in erythrocytes, SYBR Green DNA, 72 h; series mostly up to 28.7 µM. The method in brief: as §4
For a further test, the system named is W2. The description is as above. The following applies: P. falciparum in erythrocytes, SYBR Green DNA, 72 h; series mostly up to 28.7 µM. The method in brief: as §4

Consider `N#C/C(=C1\SCC(c2ccccc2Cl)S1)n1ccnc1` (stereo not drawn), for which the values for the max response with HEK293 and in the test with NIH3T3 were -7.28% and -9.88%, respectively. Besides, the result in the test with HaCat [1] and in the test on HACAT [2] was inactive. For the same compound, the Potency entry with MCC-13, in the test with MCC-26, in the test on MKL-1, in the test on MKL-2, with UISO and with WaGa was “inactive” throughout. The Potency entry with C33A is “inactive”.

As to `Oc1ccc(Cl)cc1Cc1cc(Cl)ccc1O`, the Potency in the test with TAB165 is 11.2 µM (active); in the test with HEK293, 21.1 µM (active); with MKL-1, 23.7 µM (active); in the test with MKL-2, 11.9 µM (active). Further, the Potency entry with MCC-26 is “inactive”.

For the compound `CCOC(=O)[C@H](CCc1ccccc1)N[C@@H](C)C(=O)N1[C@H](C(=O)O)C[C@@H]2CCC[C@@H]21`, the max response in the test on HEK293 was 1.35%; with NIH3T3, 0.794%. The compound was classed as inactive with HaCat [1] and with HACAT [2]. For the same compound, the Potency entry in the test on MCC-13, in the test with MCC-26, in the test on MKL-1, in the test on MKL-2, with UISO and with WaGa was “inactive” in each case. Also, the Potency entry in the test on C33A and with CAOV3 was “inactive” in each case.

As to `CCOC(=O)[C@@](C)(N)Cc1ccc(O)c(O)c1`, the Potency with HEK293 is 18.8 µM (active). Moreover, the outcome in the test with HaCat [1] and in the test on HACAT [2] was inactive. Further, the max response in the test on KB-3-1 was -9.02%. The Potency entry in the test on MCC-13 was “inactive”.

Turning to `CCOC(=O)[C@H](CCc1ccccc1)N[C@@H](C)C(=O)N1[C@H](C(=O)O)C[C@H]2CCCC[C@@H]21`, the Potency result with TAB109, in the test with TAB113, in the test on TAB165 and in the test on W2 was “inactive” each time.

`CCCCCCCCCCCCOCCOCCOCCOCCOCCOCCOCCOCCOCCO`: the Potency with HEK293 was 7.5 µM (active); in the test on WaGa, 21.1 µM (active). The max response with HaCat [1] was 0.283%; in the test with NIH3T3, -5.79%. Moreover, the Potency entry with MCC-13, in the test on MCC-26 and with CAOV3 was “inactive” in each case.

In the case of `CN(Cc1ccc(C(C)(C)C)cc1)Cc1cccc2ccccc12`, the Potency entry in the test with TAB109, in the test with MCC-13, with MCC-26, in the test with MKL-1, in the test with MKL-2 and in the test with UISO was “inactive” in each case. Besides, the Potency result with WaGa and in the test with C33A was “inactive” in each case. Further, in the test on W2, the Potency is 9.53 µM (active). Besides, the max response with KB-3-1 was -4.26% and -7.03%; with NIH3T3, -14%.

For `CCc1ccc(C(=O)C(C)CN2CCCCC2)cc1` (stereo not drawn), the Potency result in the test with TAB109, in the test with TAB113, in the test on TAB165, with MCC-13, in the test with MCC-26 and with UISO was “inactive” each time. Further, the Potency result in the test with C33A and in the test on CAOV3 was “inactive” throughout. Also, the max response in the test on HEK293 is -19.7%; with NIH3T3, -2.26%. For the same compound, the compound was classed as inactive with HaCat [1] and in the test on HACAT [2]. The Potency in the test on MKL-2 was 11.9 µM (active).

`CN1CCC[C@@H]1CCO[C@](C)(c1ccccc1)c1ccc(Cl)cc1`: the Potency entry with TAB113 and with MCC-26 was “inactive” in each case. Moreover, the Potency in the test with W2 was 13.5 µM (active); in the test on HEK293 it was 15 µM (active); with HaCat [1], 26.6 µM (active); with MKL-1, 23.7 µM (active); in the test with MKL-2, 9.44 µM (active); in the test on UISO, 21.1 µM (active). The max response in the test with KB-3-1 was -2.14%.

`NC(N)=NCc1cccc(I)c1`: the Potency entry with TAB109, with TAB113, in the test on TAB165 and in the test with W2 was “inactive” throughout. The max response in the test with KB-3-1 is 1.64% and -6.45%.

As for `O=C1c2cccc3c2[C@H](CCC3)CN1[C@@H]1CN2CCC1CC2`, the Potency in the test with HEK293 is 21.1 µM (active). The max response with HaCat [1] is -46%; in the test on KB-3-1, -11.9%. The Potency entry in the test with MCC-13, in the test on MCC-26, with MKL-1, in the test with MKL-2, in the test on UISO and in the test with WaGa was “inactive” in each case. The Potency result with C33A and in the test with CAOV3 was “inactive” in each case.

Source of the values: PubChem BioAssay (NCATS).
